Potency and affinity values are given separately. Calls of active or inactive are those of the source.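 The calls were made as follows: active = a dose-response curve fit returns a half-maximal inhibitory concentration, extrapolated values included; inactive = the fit returns no such concentration.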
What follows are molecules tested against HMG-CoA reductase [Enterococcus faecalis] (UniProt Q9FD70) (assay: class II HMG-CoA reductase inhibition potency – biochemical, Enterococcus faecalis, confirmation (AID 1233;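 also: 0% = full reaction carrier wells and 100% = background wells lacking mevalonate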)). Conditions: purified E. faecalis HMGR, NADPH absorbance 340 nm kinetics; series mostly up to 100 µM; inhibition: at the top concentration.

SMILES | inhibition
CCOC(=O)C(=O)Nc1ccc([N+](=O)[O-])cc1OC | -3.26% (inactive)
CCOC(=O)c1cc2c(ccn2C)n1CC(=O)N1CCN(c2cccc(C(F)(F)F)c2)CC1 | -1.25% (inactive)
Cc1nn(CCC(=O)NNC(=S)Nc2ccc([N+](=O)[O-])cc2)c(C)c1[N+](=O)[O-] | -3.33% (inactive)
COc1ccc(NC(=O)c2ccc3c(c2)n(C)c(=O)n3C)cc1 | -1.49% (inactive)
COc1ccc2c(C)cc(=S)[nH]c2c1 | -1.14% (inactive)
C=CCNC(=O)C(C#N)c1nc2ccccc2nc1N1CCCCCC1 (stereo not drawn) | -3.78% (inactive)
CCN(CC)CCCCCOc1ccccc1OC | -1.77% (inactive)
O=C(NCC1CCCO1)C(c1cccs1)N(Cc1cccs1)C(=O)Cn1nnc(-c2cccs2)n1 (stereo not drawn) | -6.06% (inactive)
C/C(=N\Nc1ccc(C(=O)O)cc1)c1ccc(-n2ccnc2)cc1 | 1.36% (inactive)
NCCc1nnc(SCc2ccc(F)cc2)o1 | 0.65% (inactive)
O=C(Cn1cccc1C(=O)c1ccccc1)NCc1ccco1 | -0.06% (inactive)
COC(=O)C(C(=O)OC)c1ccc(N)cc1 | 0.61% (inactive)
CCOC(=O)C1CCN(C(=O)CN(c2ccc3c(c2)OCCO3)S(C)(=O)=O)CC1 | -2.07% (inactive)
CCc1c(C)sc(NC(=O)C2CC2c2ccccc2)c1C(N)=O (stereo not drawn) | -0.13% (inactive)
CCC(Sc1ccccn1)C(=O)Nc1cccc([N+](=O)[O-])c1 (stereo not drawn) | -5.94% (inactive)
COc1ccc(N2C(=O)C3C4C=CC(C5CC45)C3C2=O)c([N+](=O)[O-])c1 (stereo not drawn) | -1.92% (inactive)
COc1cc(OC)c(C(=O)NC2CC(C)(C)NC(C)(C)C2)cc1OC | -0.58% (inactive)
CCOC(=O)/C(C#N)=C1/C(=O)N(Cc2ccccc2)c2ccccc21 | -7.29% (inactive)
CCN1C(=O)/C(=C/c2cn(C)nc2C)SC1=S | -13.8% (inactive)

SMILES | inhibition
CCOC(=O)Cc1nn(Cc2ccccc2)c(=O)c2ccccc12 | 0.6% (inactive)
CCC1(CC)C(=O)NN(c2ccccc2)C1=O | -1.66% (inactive)
CN(c1ccc(C(=O)N2CCCCC2)cc1)S(=O)(=O)c1ccccc1 | -3.77% (inactive)
Cc1ccc(C(=O)O)cc1S(=O)(=O)N1CCC(C(=O)O)CC1 | -3% (inactive)
CCCn1c(SCC(=O)N2CC(=O)Nc3ccccc32)nc2ccccc21 | -0.99% (inactive)
CC(=O)Nc1ccc2c(c1)OCCO2 | -4.59% (inactive)
S=C(NCc1ccccc1)N1CCN(c2cccc(Cl)c2)CC1 | -0.43% (inactive)
CN(C)CCCN(Cc1ccccc1)C(=S)Nc1ccc(SC(F)F)cc1 | -2.21% (inactive)
COC(=O)C(C)n1cnc2c(nnn2-c2ccc(OC)cc2)c1=O (stereo not drawn) | -0.41% (inactive)
C/C(=N/NC(=O)c1cc(O)c(O)c(O)c1)c1ccc([N+](=O)[O-])cc1 | 7.14% (inactive)
Cc1cccc(N/N=C(\C#N)S(=O)(=O)C(C)(C)C)c1 | -3% (inactive)
CCOc1cc(/C=N\NC(=O)OC(C)(C)C)ccc1OC(=O)c1ccco1 | -8.84% (inactive)
O=c1[nH]ncc2c3ccccc3n(Cc3cccc(Cl)c3)c12 | -6.09% (inactive)
CCc1c(C)nc2c(C#N)c(C)[nH]n2c1=O | 0.91% (inactive)
COCCNC(=O)C1c2cc(OC)c(OC)cc2C(=O)N(C)C1c1cccnc1 (stereo not drawn) | -0.13% (inactive)
Cc1ccc(S(=O)(=O)NCCCCCC(=O)N(C)C)cc1 | -2.88% (inactive)
O=C(Nc1ccccn1)c1cccc(S(=O)(=O)N2CCOCC2)c1 | -7.13% (inactive)
Cc1ccsc1/C=C1/NC(=O)N(Cc2ccc(F)cc2)C1=O | -7.22% (inactive)
O=C(COC(=O)/C=C/c1cn(-c2ccccc2)nc1-c1cccnc1)Nc1ccc(Cl)cc1Cl | -18.4% (inactive)

Source: PubChem BioAssay AID1233 (SRMLSC, 2008)
